# Source: PubChem
# Hits are enriched below; roughly 2.8% of the tested compounds scored in any of these assays.
# PP1 inh = PP1-alpha (human) inhibition in PP5 counter-screen | P62136 | purified PP1alpha, OMFP fluorescence | inhibition, % at 6.7 µM | 320,000 compounds, 0.9% hits | AID 2235;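 active = inhibition above the mean inhibition of all tested compounds plus 3 SD, computed separately for each screening campaign, cut at about 15% in these data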
# Target sequence (P62136 whole entry, looked up): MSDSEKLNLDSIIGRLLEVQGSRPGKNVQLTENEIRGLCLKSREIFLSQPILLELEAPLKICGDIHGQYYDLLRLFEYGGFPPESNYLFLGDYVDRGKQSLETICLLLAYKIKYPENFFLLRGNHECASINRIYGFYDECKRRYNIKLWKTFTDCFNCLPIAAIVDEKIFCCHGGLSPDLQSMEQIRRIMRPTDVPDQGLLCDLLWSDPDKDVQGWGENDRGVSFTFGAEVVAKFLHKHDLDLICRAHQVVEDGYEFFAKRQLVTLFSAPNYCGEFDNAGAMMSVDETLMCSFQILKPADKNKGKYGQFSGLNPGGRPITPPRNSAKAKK
# proKLK7 act = activates the human kallikrein-7 zymogen | P49862 | purified proKLK7, EDANS-DABCYL substrate fluorescence; 100% is mature enzyme control, 0% vehicle | activation, % at 7 µM | 370,000 compounds, 0.9% hits | AID 652039;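 active = activation above the mean of all tested compounds plus 3 SD, computed per campaign excluding outliers beyond control limits, cut at about 13% in these data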
# Target sequence (P49862 whole entry, looked up): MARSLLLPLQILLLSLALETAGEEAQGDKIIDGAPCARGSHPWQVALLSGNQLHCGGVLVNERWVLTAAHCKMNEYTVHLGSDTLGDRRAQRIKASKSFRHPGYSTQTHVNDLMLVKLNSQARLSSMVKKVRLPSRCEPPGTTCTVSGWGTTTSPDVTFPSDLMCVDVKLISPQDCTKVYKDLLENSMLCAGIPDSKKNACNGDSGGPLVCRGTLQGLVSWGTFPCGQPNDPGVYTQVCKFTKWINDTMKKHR
# Rev-erbA mod = Rev-erb alpha (human) modulation; P20393; Rev-erbα–FITC-DNA binding, fluorescence polarization, 90 min; activity, % at 10 µM; 370,000 compounds, 0.79% hits; AID 1259318;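 active = activity above about 14%, limit read from the data; passing the limit was not always enough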;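 also: 0% = DMSO wells with 35 nM protein and 100% = DMSO wells with 750 nM protein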
# PP5 inh = PP5 (human) phosphatase inhibition. P53041. purified PP5c, OMFP substrate fluorescence. inhibition, % at 6.7 µM. 320,000 compounds, 0.18% hits;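 active = inhibition above the campaign's mean inhibition across all tested compounds plus 3 SD, cut at about 9.5% in these data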;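 also: 0% = DMSO only and 100% = 100 µM cantharidin control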
# GASC-1 inh = inhibitors of human GASC-1 (JMJD2C) demethylase | Q9H3R0 | GST-JMJD2C(1-420) H3K9me3 demethylation, DELFIA europium | inhibition, % at 2.35 µM | 330,000 compounds, 0.069% hits | AID 2099;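 active = more than half of a compound's replicate wells show inhibition beyond 50%, single wells judged on their own value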;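 also: signal counts dimethyl H3K9 product captured on neutravidin plate; 0% = median of DMSO wells and 100% = 0.3 times that DMSO median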
# PG9 Ab binder = binds the HIV-1 gp120 antibody PG9; TR-FRET gp120-PG9 antibody binding; inhibition, % at 6.7 µM; 360,000 compounds, 0.43% hits; in the data active = inhibition above about 8.5%
# proKLK7 act conf = confirmation of human kallikrein-7 zymogen activators; purified proKLK7, EDANS-DABCYL substrate fluorescence; scaled: vehicle 0, mature enzyme 100; activation, % at 7 µM; shares compounds with proKLK7 act; 3,200 compounds, 68% hits;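 active = activation, as change over the incubation, above the mean of all tested compounds plus 3 SD, cut at about 13% in these data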
# EDANS interfere = fluorescence interference counter-screen for KLK7 activators; shares compounds with proKLK7 act; EDANS-DABCYL substrate fluorescence interference, no enzyme, 4 h; solvent 0%, active enzyme control 100%; activation, % at 7 µM; 3,200 compounds, 80% hits;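 active = activation above the all-compound mean plus 3 SD, ignoring values outside control-based bounds, cut at about 4.8% in these data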;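 also: value is the 4 h activation minus the activation read at time zero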
# EDANS interf = counter-screen for kallikrein-7 activators: EDANS-DABCYL interference, dose response; shares compounds with proKLK7 act; EDANS-DABCYL peptide fluorescence interference, no enzyme; EC50, µM; 250 compounds, 20% hits; AID 720493;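 active = compounds that raise the fluorescence signal in this interference counterscreen, with EC50 at or below 10 µM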;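 also: intact quenched peptide substrate alone read at 355 nm excitation and 520 nm emission; signal is fluorescence gain from T0 to T4 after four hours at room temperature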
# * marks the source's active call; other numbers are inactive results; . = no result given.
SMILES,PP1 inh,proKLK7 act,Rev-erbA mod,PP5 inh,GASC-1 inh,PG9 Ab binder,proKLK7 act conf,EDANS interfere,others
O=C(N1CCc2ccccc2C1)n1cc(C(O)(c2ccccc2)c2ccccc2)nn1,.,.,-4.0,.,.,.,.,.,
CCOC(=O)c1c(-c2ccccc2)oc2ccc(OCC(O)CN(C)C)cc12 (centres undefined),1.5,16.5*,-0.4,1.8,-30.9,1.3,-13.1,-11.2,
Oc1ccc2ccccc2c1,.,.,-1.1,.,.,.,.,.,
CC1(C)CC(=O)c2cc(OCC(=O)NCCN3CCOCC3)ccc2O1,1.9,16.3*,7.1,2.2,77.8,-0.5,25.3*,25.5*,
O=C(O)C1CC=CCC1C(=O)N1CCN(c2nc(-c3ccccc3)c3ccccc3n2)CC1 (centres undefined),5.0,79.9*,-4.6,3.3,-3.8,1.3,1.6,-2.3,
CCN(CC)C(=O)COc1ccc2oc(-c3ccco3)cc(=O)c2c1,0.7,27.7*,-10.8,-0.3,7.8,-0.1,52.5*,54.6*,
CC[C@H](C)/C=C(C)/C=C/C(=O)Cc1cc(O)c(C)c(O)c1C=O,1.1,0.8,-2.3,3.2,165.6,-1.4,.,.,
COc1ccccc1NCc1nc2ccccc2n1C,.,.,14.8,.,.,.,.,.,
Cc1ccc(S(=O)(=O)NC(C(=O)Oc2ccc3ccc(=O)oc3c2)c2ccccc2)cc1 (centres undefined),-2.3,63.1*,-1.3,-5.2,-0.3,0.4,329.0*,377.0*,
CCN(CC(=O)NCc1ccc(F)cc1)C(=O)COc1ccccc1[N+](=O)[O-],.,31.2*,1.9,.,-3.8,-0.2,-0.7,0.0,
O=C(Nc1nc2ncccn2c1-c1ccccc1)c1ccc(F)cc1,.,6.3,2.2,.,.,.,.,.,
CCCCc1cc(=O)oc2c(CN3CCN(C)CC3)c(O)ccc12,0.4,52.7*,-6.1,1.2,-19.0,-0.2,70.5*,74.5*,
O=C(NCCO)c1cccc(-c2cnc3cccnn23)c1,.,53.5*,-5.1,.,.,0.4,37.7*,37.1*,
O=C(COC(=O)c1ccc(O)cc1)Nc1cc(C(F)(F)F)ccc1N1CCOCC1,-1.2,0.4,-4.2,3.6,0.3,-0.7,.,.,
COc1ccccc1N1C(=O)CC(N(O)c2ccccc2)C1=O (centres undefined),-1.7,117.5*,9.0,0.7,-18.2,-1.4,191.9*,195.4*,
COc1ccc(CCNC(=O)c2sc(=S)n(C)c2N)cc1,0.5,15.0*,-1.8,-0.2,-5.8,-0.7,14.7*,13.1*,
Cc1cc(NC(=O)Cc2cn(C)c3ccccc23)ccc1Oc1cccnc1,.,0.7,5.5,.,.,-0.6,.,.,
Cc1ccc(-c2cc(C(=O)N3CC(C)CC(C)C3)c3ccccc3n2)o1 (centres undefined),4.8,-13.0,-9.4,4.0,5.8,-2.7,.,.,
Cc1ccc(S(=O)(=O)N2CCOCC2)cc1C(=O)O,0.8,-0.7,1.1,-0.4,0.3,0.6,.,.,
CC(=Nc1ccc(Cl)cc1N)c1c(O)cc(C)oc1=O,.,-0.7,-5.9,.,.,-1.7,.,.,
CCc1cc2c(=O)c(-c3nc4ccccc4n3C)coc2c(CN2CCCCC2C)c1O (centres undefined),.,15.6*,-1.6,.,6.3,-1.5,8.4,14.7*,
O=C(NCCc1ccc(Cl)cc1)c1ccc2c(c1)ncn2C1CCCCC1,.,0.3,-6.3,.,.,.,.,.,
O=C(COC(=O)c1cc(Br)ccc1O)NNC(=O)c1ccc(Cl)cc1,-3.6,17.1*,4.5,-0.2,1.6,1.3,19.5*,18.8*,
CN1C(=O)c2cccc3c(S(=O)(=O)Nc4ccc(O)c(C(=O)O)c4)ccc1c23,3.1,1.8,1.6,1.4,10.9,-1.1,.,.,
COC(=O)[C@]12C[C@H](CC(=O)NCCCCc3ccccc3)C(=O)N(Cc3ccccc3)C1=C[C@H](C(C)C)O[C@@H]2C1CC1,.,1.1,9.7,.,.,2.0,.,.,
SMILES,PP1 inh,proKLK7 act,Rev-erbA mod,PP5 inh,GASC-1 inh,PG9 Ab binder,proKLK7 act conf,EDANS interfere,others
CC[C@H](C)/C=C(C)/C=C/c1cc2c(cn1)C(=O)[C@@](C)(OC(C)=O)C(O)=C2Cl,.,85.7*,2.5,.,.,-3.5,108.0*,123.4*,
COc1ccc2c(CN3CCCCC3)cc(=O)oc2c1,.,22.8*,1.3,.,.,-0.2,2.6,1.3,
COc1ccc(N2C(=O)c3ccccc3C2=O)cc1,2.8,1.1,-0.6,1.4,-6.3,-0.7,.,.,
COc1ccc(OC)c(CN2C(=O)CCCC2(C)c2nnnn2C2CCCC2)c1 (centres undefined),.,0.4,-1.6,.,.,.,.,.,
COc1ccc2oc3cc(NCCN(C)C)ccc3c(=O)c2c1,.,65.8*,-5.2,.,.,4.1,79.7*,78.6*,
CNc1nc(-c2ccccc2)c2sccc2n1,.,26.5*,-4.7,.,.,0.0,16.1*,20.2*,
CCC[C@@H](NS(=O)(=O)c1ccc(C)cc1)C(=O)Oc1ccc2c3c(c(=O)oc2c1)CCC3,6.3,41.8*,-7.3,3.0,2.3,-0.9,631.0*,536.1*,
CCOC(=O)[C@]12CCCCC/C=C\1N(CCc1ccc(Cl)cc1)C(=O)[C@H]2CC(=O)NCc1cccs1,.,0.6,4.4,.,.,.,.,.,
O=C(N/N=C/c1cc([N+](=O)[O-])ccc1O)C12CC3CC(CC(C3)C1)C2,1.3,0.2,-8.2,-0.9,8.6,-0.2,.,.,
O=C(N[C@H](C(=O)N1CCC[C@H]1C(=O)NCCc1ccccc1Cl)c1ccccc1)c1cccs1,.,0.8,-0.3,.,.,1.8,.,.,
CCOCCCn1c(=NC(C)=O)c(C(=O)OCC)cc2c(=O)n3ccccc3nc21,-0.1,2.3,-0.7,0.8,5.8,0.3,.,.,
CC(C)(C)c1ccc(OC(=O)Nc2ccc(O)c(C(=O)O)c2)cc1,4.3,12.7*,2.8,6.5,-25.3,0.8,14.4*,12.4*,
CCOC(=O)c1cc2c(=O)n3ccccc3nc2n(CCOC)c1=NC(=O)c1ccncc1,-0.8,23.9*,-11.0,1.6,-0.2,-1.7,8.2,12.8*,
CCOc1ccc(S(=O)(=O)Nc2ncn[nH]2)cc1,-1.2,-0.1,8.6,-1.2,-15.6,0.8,.,.,
Cn1c(=O)c2cc(NC(=O)NCCc3ccccc3)ccc2n1Cc1ccc(F)cc1,.,15.8*,0.2,.,.,-1.4,0.6,-0.4,
CN1CCN(NC(=O)c2cc(-c3ccc(Cl)s3)nc3ccccc23)CC1,-2.2,26.4*,-0.8,0.7,-15.5,2.6,-33.2,-24.1,
COc1ccc2c(c1)CCc1cc(C(=O)O)sc1-2,-1.5,55.6*,-1.0,1.6,21.4,0.2,59.0*,67.5*,
COc1cccc(CN2CC(C(=O)NCCc3cn4cccnc4n3)CCC2=O)c1 (centres undefined),.,18.9*,-5.0,.,.,-0.5,18.9*,14.1*,EDANS interf=9.68*
C=CCN1C(=O)[C@@H](CC(=O)NCc2ccc(C)o2)[C@]2(C(=O)OCC)CCCCC/C=C/12,.,0.3,0.0,.,.,.,.,.,
